KDM5B inh: Primary screen for KDM5B Histone Demethylases FDH-coupled qHTS; KDM5B demethylase, FDH-coupled NADH fluorescence (FDH is formaldehyde dehydrogenase); Potency, µM (titrated, usually from 57.7 µM), actives largely listed as inhibitors; 220,000 compounds, 2.6% hits; AID 1347165, 2019; active = well fitted inhibition curve with a large enough effect; also: nearly all actives have a fitted effect of over 70% in size
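Measured: NADH fluorescence change, 30 min, RT. System: KDM5BΔAP 200 nM final, H3K4me3 peptide, α-KG, Fe(II), ascorbate, NAD⁺ plus FDH, pH 7.5 HEPES. Compounds: titrated, 10 min pre-incubation with enzyme.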
Hits are given with their value; - = inactive. The sample as a whole holds a higher share of hits than the screen did.

SMILES	KDM5B inh
Cc1ccc(CCNc2ncncc2-c2nc(-c3ccccc3)no2)cc1	32µM
CC(C)c1noc(-c2cccn3c(CNC(=O)c4ccccn4)nnc23)n1	25µM
CN(CC(=O)N1CCc2nc3cc(-c4ccccc4)[nH]n3c(=O)c2C1)S(=O)(=O)c1cnc[nH]1	28.2µM
Cc1ccc(N2CCN(C(=O)CCNS(=O)(=O)c3ccc4[nH]c(=O)ccc4c3)CC2)c(C)c1	-
Cc1ncc(CN)c(N)n1	-
Cc1cc(C)n2ncc(C(=O)N3CCC(=O)N(CC4CC4)C(C(C)C)C3)c2n1 (configuration not stated)	32µM
COCc1ccc2c(c1)c(OC(C)(C)C(=O)NCc1ccncc1)nn2Cc1ccccc1	-
CC(C)CNC(=O)NC(=O)C(C)Sc1nc(-c2ccco2)nc2ccccc12 (configuration not stated)	-
O=C1COc2ccc(-c3ccoc3)nc2CN1Cc1ccc(C(F)(F)F)cc1	35.5µM
COc1ccc(Cl)cc1-c1ccc2c(c1)C(=O)N1CCN(C(=O)c3ccccc3)C[C@@H]1C(=O)N2	22µM
CN(C)CCNC(=O)C1CCN(c2nc(Cl)nc3nc[nH]c23)CC1	-
O=C(COc1ccc(F)c(Cl)c1)N[C@H]1C[C@@H]2OCC[C@H]12	-
Cc1nc(-c2ccccc2)n(Cc2ccc(F)cc2Cl)c(=O)c1CCO	-
COc1ccc2c(c1)c(C(C(=O)O)N1CCN(Cc3cccnc3)CC1)cn2CCC(=O)O (configuration not stated)	-
C=C(Cl)CN1CCC(C(=O)OCC)CC1	-
CC(=O)NC1(C)CCCN(Cc2cc(-c3cccc(N4CCOCC4)c3)cs2)C1 (configuration not stated)	-
O=C(OC1CCOC1=O)c1ccccc1Sc1ccc(C(F)(F)F)cc1[N+](=O)[O-] (configuration not stated)	-
COc1ccccc1-c1nc(C(=O)NC(C)C)n2ccncc12	40µM
CCN(C)C(=O)CCc1c(C)nn(-c2ccccc2)c1Oc1ccccc1F	14µM
Cc1ccc(OCC(=O)N2CCN(c3cc(=O)n4nc(-c5ccccc5)sc4n3)CC2)c(C)c1	-
CC1(C(=O)NCC2CCCO2)CCc2cnc(NCc3ccccc3)nc21 (configuration not stated)	40µM
O=C(O)Cc1sc(NC2CC2)nc1-c1ccccc1	-
Cc1nc(SC(C)c2ccc(Cl)cc2)sc1CC(N)=O (configuration not stated)	-
CCOc1ccc(-c2cc3c(=O)n(CCNC(=O)c4ccc5c(c4)OCO5)ccn3n2)cc1	-
COCCCNc1ncnc2sc3c(c12)CCN(Cc1cccnc1)C3	-
SMILES	KDM5B inh
O=C(N[C@@H]1CN(Cc2ccccn2)CCC[C@H]1O)c1ccc(OCc2ccccc2)cc1	-
CC1CCCN(C(=O)COc2ccccc2-c2noc(-c3ccc(Cl)cc3)n2)C1 (configuration not stated)	-
O=C(CSc1nc2cc([N+](=O)[O-])ccc2o1)NCCCc1ccccc1	-
CCc1nc2c(=O)n(CC(=O)N3CCN(c4cccc(C)c4C)CC3)nc(C)c2s1	-
CC(C)(C)c1ccnc(N[C@H]2CO[C@H]3[C@@H]2OC[C@@H]3NC(=O)CCCC(=O)O)n1	-
O=C1C(N2CCN(S(=O)(=O)c3ccc(Cl)s3)CC2)CCN1Cc1ccccn1 (configuration not stated)	-
CS(=O)(=O)N1CCC(C2CCN(C(=O)c3ccc4nc[nH]c4c3)C2)CC1 (configuration not stated)	-
COC1CCOC2(CCN(C(=O)c3ccco3)CC2)C1 (configuration not stated)	-
Cc1ccc(N2C(=O)c3cc(-c4ccco4)nn3CC2(C)C(=O)NC2CCCCC2)cc1 (configuration not stated)	-
CCC(=O)NC12CC3CC(CC(C3)C1)C2	-
O=c1c2nc(-c3cccc(O)c3)ccc2ncn1-c1ccccc1	-
CCOc1ccc(NC(=O)CN2CCN(CC(=O)Nc3ccc(N(C)C)cc3)CC2)cc1	-
CCNc1ncc(C(=O)N(CCc2ccccc2)Cc2ccco2)cn1	28µM
O=C(O)CC1C(=O)NCCN1Cc1ccccc1Cl (configuration not stated)	-
Cc1cn(CC(=O)N2CCc3nc(-c4cn[nH]c4)[nH]c3C2)c(=O)[nH]c1=O	-
C=CCNc1nc(C(=O)OC(C)C(=O)Nc2ccc(F)c(F)c2F)cs1 (configuration not stated)	-
COC(=O)N1CC2(Cc3ccccc3N([S+](C)(=O)[O-])C2)C1	-
COc1ccc(C(=O)N[C@@H]2CCC[C@@H]2C(=O)NCCCN2CCOCC2)cc1	-
COc1ccc(CCc2nc3nccc(-c4cccc(OC)c4)n3n2)cc1	18µM
O=C1CC(c2ccccc2)N(Cc2ccc(F)c(F)c2)CCCCCN1 (configuration not stated)	-
Cn1nc(C(=O)N2CCC3(CC2)CC(OCC2CC2)CCO3)c2ccccc21 (configuration not stated)	-
Cc1ccc(CN(C(=O)c2cc3ccccc3[nH]2)C(C)C)o1	-
CC1CCCN(C(=O)C2CCCN(c3cnc4nccnc4c3)C2)C1 (configuration not stated)	-
C=C(C)Cn1c(SCc2ccccc2Cl)nc2c1c(=O)n(C)c(=O)n2C	-
Cn1cnc2c1c(=O)n(CCCn1nnc(-c3ccc(F)cc3)n1)c(=O)n2C	-
SMILES	KDM5B inh
O=C(NCc1cccc(Cl)c1)c1ccc(CN2C(=O)NC3(CCOCC3)C2=O)cc1	-
COc1ccc(C(=O)NCC2Cn3cccc3C(=O)N2Cc2ccccc2)cc1 (configuration not stated)	-
CCOc1ccc(-n2nc(C(=O)Nc3ccc4c(c3)OCCO4)c3ccccc3c2=O)cc1	-
CC(=O)c1ccc(NCC(=O)N2N=C(c3ccc(C)o3)CC2c2ccco2)cc1 (configuration not stated)	-
CC1CCN(c2nc3c(-c4cccc(Br)c4)nnn3c3ccccc23)CC1	-
Cc1nn2c(c1-c1ccccc1N1CCCC1)N(C(=O)COc1ccccc1)CCC2	20µM
CCCc1noc(-c2ccn3c(CNC(=O)c4ccc(C)c(C)c4)nnc3c2)n1	4.47µM
CN1CCC(OC2CCN(S(=O)(=O)c3ccccc3)CC2)CC1	-
O=C(c1cnn(-c2ccccc2)c1)N1CC[C@H](N2CCOCC2)[C@H](CCCO)C1	-
S=c1[nH]c2cc(-c3ccccc3)ccc2s1	-
O=C(c1ccccc1)N1CCC2(CC1)NCc1ccccc1NC2=O	89.1µM
CC(=O)N1Cc2ccccc2CC2(CCCN(CCc3ccccc3)C2)C1 (configuration not stated)	-
Cc1noc(-c2ccc(OC3CN(C(=O)Nc4ccccc4)C3)cc2)n1	-
CSCc1ccc(C(=O)N2CCCC(c3nccn3CC3CC3)C2)o1 (configuration not stated)	-
CCOc1cc2c(cn1)NCCN(Cc1ccc3[nH]ccc3c1)C2	28µM
CC(C)c1noc(-c2cccn3c(CNC(=O)c4ccco4)nnc23)n1	22µM
CC(=O)N1CCN(c2oc(/C=C/c3ccccc3)nc2C#N)CC1	-
Cc1cnc(C(=O)NCC(=O)N2CCCCCNC(=O)CC2c2ccccc2)cn1 (configuration not stated)	-
COc1ccc(OC)c(NC(=O)c2cc(=O)[nH]c3ccccc23)c1	-
O=C(NCCc1cccnc1)c1ccc(F)cc1	-
CCc1noc(-c2ccn3c(CNC(=O)c4ccc(C)c(C)c4)nnc3c2)n1	3.16µM
c1ccc(-c2ccc(CNCCN3CCCC3)cc2)cc1	-
CC(=O)Nc1ccc(C(=O)COc2ncnc3sc4c(c23)CCC4)cc1	-
Cc1ccccc1C(=O)Nc1sc(C)c(C)c1C#N	-
CC(SCc1ccccc1)C(=O)NCc1ccco1 (configuration not stated)	-
SMILES	KDM5B inh
Cc1cccc(C(=O)N(C)C2CCN(CCc3ccccn3)CC2)c1	-
CN(CCc1noc(COc2cccc(F)c2)n1)C(=O)c1ccccc1C(F)(F)F	-
COc1ccccc1C1=NS(=O)(=O)N(C)C(C(=O)Nc2ccn(Cc3ccc(C)cc3)n2)=C1	-
O=C(NCc1nnc2c(-c3nc(C4CC4)no3)cccn12)c1cccc2[nH]ccc12	-
CC(C)NC(=O)C1CCC(Cn2cnnn2)CC1 (configuration not stated)	-
O=C(c1ccc(-n2cnnn2)cc1)N(CCc1cccs1)Cc1cccs1	-
CCCN(C(=O)Cn1nc(Cc2ccncc2)c2ccccc2c1=O)c1ccc(CC)cc1	-
